Compound activity: PubChem BioAssay, several laboratories
Sampled rows, rich in hits. Any-hit rate of the full collection: about 3.1%.
SARS 3CLpro inh = SARS-CoV 3CLpro protease inhibition; inhibition, % at 6 µM; recombinant SARS-CoV 3CLpro, quenched FRET peptide cleavage; P0C6X7; 290,000 tested, 0.14% active; AID 1706; in the data active = inhibition above about 12%
GDH-TPI counter = counter-screen for M. tuberculosis FBA inhibitors: GDH-TPI coupled enzymes; GDH-TPI coupled enzyme counterscreen, NADH absorbance; inhibition, % at 4.8 µM; 360,000 tested, 1.2% active; in the data active = inhibition above about 30%;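 note: 0% = DMSO wells and 100% = wells lacking the enzyme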
FBA Mtb inh = inhibits M. tuberculosis FBA enzyme. P9WQA3. purified M. tuberculosis FBA, fluorescence read-out. inhibition, % at 1 µM. 360,000 tested, 2.3% active; in the data active = inhibition above about 27%;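 note: 0% = vehicle and 100% = reference inhibitor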
Target sequence (P9WQA3 whole entry, looked up): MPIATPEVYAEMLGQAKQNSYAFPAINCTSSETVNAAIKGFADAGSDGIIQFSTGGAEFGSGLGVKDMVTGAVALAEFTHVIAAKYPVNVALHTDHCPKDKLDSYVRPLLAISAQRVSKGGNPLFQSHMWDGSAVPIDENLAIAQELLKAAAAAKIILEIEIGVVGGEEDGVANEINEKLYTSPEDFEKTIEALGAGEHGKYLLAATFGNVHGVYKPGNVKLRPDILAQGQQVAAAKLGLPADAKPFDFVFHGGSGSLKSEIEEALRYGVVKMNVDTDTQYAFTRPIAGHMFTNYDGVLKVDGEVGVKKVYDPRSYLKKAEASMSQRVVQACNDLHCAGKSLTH
BioA inh = blocks M. tuberculosis BioA enzyme activity; purified M. tuberculosis BioA enzyme, plate reader; inhibition, % at 9.99 µM; 360,000 tested, 0.096% active; AID 602481; in the data active = inhibition above about 40%
FadD28 FP inh = blocks FadD28 binding to the bisubstrate probe; fluorescence polarization; inhibition, % at 12.5 µM; 360,000 tested, 0.22% active; in the data active = inhibition above about 8.5%, passing the limit was not always enough
* = called active by the depositor; x = no result shown; + = active, no number.

SMILES	SARS 3CLpro inh	GDH-TPI counter	FBA Mtb inh	BioA inh	FadD28 FP inh
COc1ccccc1C(=O)N1C[C@@H]2[C@H](c3ccccc31)[C@@H](CO)N2CC1CCOCC1	x	x	x	0	x
CCCC(=O)NC1CCCc2c1cnn2-c1ccc(C)c(C)c1 (configuration not stated)	7	0	2	0	0
CN(C)C(=O)C[C@@H]1CC[C@@H]2[C@@H](COc3ccc(NC(=O)Nc4cccc(Cl)c4)cc3C(=O)N2C)O1	x	x	x	5	x
CC(=O)C1=C(C)NC(SCC(N)=O)=C(C#N)C1CC(C)C (configuration not stated)	7	1	-2	x	1
O=C1CC(C(=O)Nc2ccc(Cl)cc2)S/C(=N\N=C\c2ccco2)N1 (configuration not stated)	4	56*	-2	-1	-3
CCCCn1nc2cc(C(=O)NCc3ccccc3)ccc2c1OCC	0	1	68*	-4	1
Cc1cccc(C(=O)N/N=C2\CS(=O)(=O)N(C)c3ccsc32)c1	2	22	6	2	-1
COc1ccc(C(=O)/C=C/c2ccc3c(c2)OCCO3)cc1	1	36*	2	1	0
Oc1cccc(Nc2nc(O)c(/C=C3\C=Nc4ccccc43)s2)c1	1	41*	5	0	-1
O=C(N/N=C/c1sc(=O)n(-c2ccccc2)c1Cl)c1ccccc1	5	31*	-4	x	-1
COc1cccc(S(=O)(=O)N[C@@H]2C=C[C@@H](CC(=O)NCc3ccccc3)O[C@@H]2CO)c1	x	x	x	0	x
Cn1c(CN2CCN(CCO)CC2)c(C#N)c2ccccc21	-3	31*	3	x	-1
C[C@@H]1CN([C@@H](C)CO)C(=O)c2cc(NS(=O)(=O)c3ccc(F)cc3)ccc2O[C@H]1CN(C)Cc1ccc2c(c1)OCO2	x	x	x	2	x
C[C@@H]1CN([C@@H](C)CO)S(=O)(=O)c2ccc(C#Cc3ccc(F)cc3)cc2O[C@@H]1CN(C)S(=O)(=O)c1ccc(F)cc1	x	x	x	-3	x
CN(C)c1ccc(C(=O)N=c2sccn2C)cc1[N+](=O)[O-]	-6	38*	-4	0	-5
CN1CCN(c2nc3ccccc3nc2C(C#N)S(=O)(=O)c2ccccc2)CC1 (configuration not stated)	3	x	x	x	x
Cc1cc2oc(=O)cc(CN(C)Cc3ccccc3F)c2cc1Cl	7	17	1	-3	-1
COc1ccc(CN(C)C[C@@H]2OCCCC[C@@H](C)Oc3ccc(NC(=O)CCC(F)(F)F)cc3C(=O)N([C@@H](C)CO)C[C@H]2C)cc1	x	x	x	0	x
CCCn1nc([N+](=O)[O-])c(C(C#N)c2nc3ccccc3o2)c(Cl)c1=O (configuration not stated)	6	3	-14	x	15*
O=C(NNC(=O)c1ccc([N+](=O)[O-])cc1)c1ccc(NS(=O)(=O)c2cccs2)cc1	x	6	-6	0	19*
C[C@H](CO)N1C[C@H](C)[C@H](CN(C)Cc2ccncc2)OCCCC[C@H](C)Oc2ccc(NC(=O)Nc3ccc(F)cc3)cc2C1=O	x	x	x	-1	x
COc1cccc(-n2c(SCC(=O)N3CCOCC3)nc3c([nH]c4ccccc43)c2=O)c1	9	33*	0	0	-4
COCC#Cc1ccc2c(c1)O[C@H](CN(C)C(=O)C1CCC1)[C@H](C)CN([C@@H](C)CO)S2(=O)=O	x	x	x	-3	x
Nc1oc2ccccc2c(=O)c1C=O	5	0	0	x	-2
Cn1c(=O)c2cc(NC(=O)NCc3ccccc3)ccc2n1Cc1cccc(C(F)(F)F)c1	x	12	138*	-1	-2
SMILES	SARS 3CLpro inh	GDH-TPI counter	FBA Mtb inh	BioA inh	FadD28 FP inh
N#C/C(=C\c1ccc(OCc2ccc(Br)cc2)cc1)C(=O)Nc1cccc(C(=O)O)c1	6	-2	0	1	-4
COc1cc(/C=N/Nc2cc(C)nc(NS(=O)(=O)c3ccccc3)n2)ccc1O	-5	54*	0	0	0
Cc1ccc(-c2nc3cc(NC(=O)C(C)C)ccc3o2)cc1	6	-2	181*	-2	-3
CCOC(=O)c1ccc(N)cc1	x	0	-1	-1	-1
Cc1cc(OCC(=O)NCCN2CCOCC2)cc(C)c1Cl	-4	2	0	-2	-2
COc1cc(OC)c2c(C)cc(=O)oc2c1	-2	21	+	1	-3
CCCNC(=O)C[C@H]1CC[C@H]2[C@@H](COC[C@@H](O)CN2C(=O)c2ccccn2)O1	x	x	x	-3	x
Cc1ccc2oc3c(c(=O)c2c1)C(c1cccs1)N(CCCN(C)C)C3=O (configuration not stated)	x	7	3	59*	-6
O=C(CNC(=O)c1ccncc1)N/N=C/c1ccc(O)cc1O	0	39*	0	-2	-2
COc1ccc(C#Cc2c(-c3ccccc3)n(-c3ccccc3)c3ccc(CO)cc23)cc1	x	33*	113*	-2	-1
Cc1cc(=O)n2[nH]c(C(=O)O)nc2n1	1	4	8	-1	0
FC(F)(F)c1cc(-c2cccs2)nc2ncnn12	0	11	+	1	0
C/C=C/c1ccc2c(c1)O[C@@H](CN(C)C(=O)c1cnccn1)[C@H](C)CN([C@@H](C)CO)S2(=O)=O	x	x	x	-1	x
Cc1cc(N/N=C/c2ccccc2O)nc(N2CCOCC2)n1	0	64*	4	x	3
NC(=S)N/N=C/c1ccc(/C=N/NC(N)=S)cc1	-1	111*	-1	-3	-1
O=C(C[C@@H]1CC[C@@H]2[C@H](COC[C@@H](O)CN2Cc2cccc(F)c2)O1)NCCc1ccncc1	x	x	x	0	x
c1cc(-c2ccc(CN3CCOCC3)cc2)n2ccnc2c1	x	8	+	0	-2
CCn1cc(C(=O)O)c(=O)c2cc(F)c(N3CCN(S(=O)(=O)c4ccc5c(c4)OCCO5)CC3)cc21	-2	3	0	x	-1
Nc1ccc2nc(-c3cccnc3)[nH]c2c1	-4	21	4	x	-2
C[C@@H]1CN([C@H](C)CO)S(=O)(=O)c2ccc(C#Cc3ccccn3)cc2O[C@@H]1CN(C)C(=O)C1CC1	x	x	x	2	x
O=C(NC12CC3CC(CC(C3)C1)C2)c1ccc(=O)oc1	-5	19	-2	-1	0
Cc1cc(C)c(OCCCNCc2ccccc2)c(Br)c1	-2	20	-1	-7	-2
NC(=S)N/N=C1\CC(c2ccc3c(c2)OCCO3)Oc2ccc(F)cc21 (configuration not stated)	2	40*	-2	x	-1
COc1ccc(C2C=C(c3ccc(C)cc3)Nc3ncnn32)cc1 (configuration not stated)	6	4	+	1	-5
O=C(N/N=C/C=C/c1ccco1)/C(=C/c1ccccc1)NC(=O)c1ccccc1	-4	37*	0	x	-4
SMILES	SARS 3CLpro inh	GDH-TPI counter	FBA Mtb inh	BioA inh	FadD28 FP inh
C[C@H](NC(=O)[C@@H]1[C@@H](CO)[C@@H]2Cn3c(ccc(-c4ccccc4F)c3=O)[C@H]1N2)c1ccccc1	x	x	x	-1	x
Cc1cc(=O)oc2cc(NS(=O)(=O)c3ccc(F)cc3)ccc12	-3	52*	x	-1	1
O=S(=O)(N/N=C\C=C\c1ccccc1)c1ccccc1	3	31*	-5	3	0
C/C(=N\NC(=O)CC#N)c1cc2ccc(O)cc2oc1=O	4	17	+	0	-2
CC=Cc1ccc2n(c1=O)C[C@@H]1[C@@H](CO)[C@H](C(=O)N3CCCCC3)[C@H]2N1Cc1ccccn1 (mixture of isomers)	x	x	x	-1	x
CO[C@H](CN(C)C(=O)c1ccccc1F)[C@H](C)CN([C@@H](C)CO)S(=O)(=O)c1ccc(Cl)cc1	x	x	x	-1	x
